Source: PubChem BioAssay (NCATS)
Records with an inconclusive call do not appear. Unmarked numbers belong to inactive results. Active and inactive are the calls of the source. The call rests on the fitted dose curve; in most records, active means well fitted inhibition curve with a large enough effect; inconclusive means small, poorly fitted or top-dose-only effect; inactive means flat fitted curve, though single readings scatter.

system: HEK293; assay: Cytotoxic Profiling of Annotated Libraries Using Quantitative High-Throughput Screening (AID 1296008); details: Five cell lines viability, CellTiter-Glo ATP luminescence, 48-72 h; max response: hits give low values; further: nearly all actives have a fitted effect of over 60% in size
How it was run: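 Compounds were pin-transferred onto cells and incubated 48 or 72 hr at 37 degree Celsius, 95% humidity. CellTiter-Glo was added, plates sat 10 min at room temperature, then ATP-coupled luminescence was imaged as the viability read-out.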
On the % scale 0 is the no-effect control and ±100 the full control effect; potency means the concentration at half of the fitted maximal effect.

SMILES | max response [%] | Potency
COc1ccc(C2=N[C@@H](c3ccc(Cl)cc3)[C@@H](c3ccc(Cl)cc3)N2C(=O)N2CCNC(=O)C2)c(OC(C)C)c1 | -29 | 
CC(C)(C)c1ccc(S(=O)(=O)NCc2ccc(C(=O)Nc3cccnc3)cc2)cc1 |  | 326 nM (active)
N#Cc1c(Oc2ccc(F)c(NC(=O)Cc3cccc(C(F)(F)F)c3)c2)ccc2nc(NC(=O)C3CC3)sc12 |  | 1300 nM (active)
COCCN1CCN(Cc2ccc(-c3n[nH]c4c3C(=O)c3c(NC(=O)NN5CCOCC5)cccc3-4)cc2)CC1 |  | 206 nM (active)
NC(=O)c1csc(C2OC(CO)C(O)C2O)n1 (centres undefined) | -9.16 | 
Cc1cc(C)c(Nc2ccnc(Nc3ccc(C#N)cc3)n2)c(C)c1 |  | 5170 nM (active)
Cc1ncc(CCCN(C)C)cc1Nc1ncc2c(n1)-c1ccc(C(F)(F)F)cc1NC(=S)C2 | -92.5 | 
O=C(COc1cccc2c(=O)[nH]ccc12)c1ccccc1 | -5.18 | 
C=CC1C(OC2OC(CO)C(O)C(O)C2O)OC=C(C(=O)OC)C1CC(=O)OCC1C(C)C(O)CC1C(CO)COC(=O)CC1C(C(=O)O)=COC(OC2OC(CO)C(O)C(O)C2O)/C1=C\C (centres undefined) | 0.0453 | 
